Measurements: PubChem BioAssay (Tox21)
Values without a mark were called inactive. Results filed as inconclusive are left out. Entries that show only a call come without a potency. The source made the active and inactive calls. Calls come from the whole dose curve; as a rule, active = well fitted curve in the direction sought with a large enough effect in the repeat runs; inconclusive = weak or mixed curves; inactive = no such curve, though single readings can be large; an effect the other way counts as inactive or inconclusive.

Legend:
[1] = A CellTox Green Cytotoxicity Assay to monitor cytotoxicity in HEK293 cells - 40 hour (AID 1224871); note: nearly all actives have a fitted effect of over 45% in size; note: potency is the fitted concentration of half-maximal effect
Summary of the method: (§1)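 Tox21 screen in HEK293: membrane-impermeant cyanine dye fluoresces on binding dead-cell DNA; compound pinned 5 h post-seeding, plates held at 37 C, signal read repeatedly through 40 h.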

[2] = qHTS RealTime-Glo MT Cell Viability Assay in HepG2 cells - 8 hour (AID 1224873); note: nearly all actives have a fitted effect of over 55% in size
Summary of the method: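 HepG2 cells (600/well) mixed with RealTime-Glo MT reagent, settled 5 h at 37 C/5% CO2 before compound addition. Nonlytic NanoLuc luminescence from viable-cell prosubstrate reduction read repeatedly during 40 h treatment at 37 C.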

[3] = qHTS RealTime-Glo MT Cell Viability Assay in HEK293 cells - 40 hour (AID 1224874); settings: RealTime-Glo luminescence; max response: active compounds read low; note: nearly all actives have a fitted effect of over 50% in size; note: potency is the fitted concentration of half-maximal effect
Summary of the method: (§2)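 HEK293 + NanoLuc + prosubstrate, 600 cells/well; 5 h, 37 C/5% CO2; compound 23 nL in DMSO by pintool; 37 C; luminescence read at 0, 8, 16, 24, 32 and 40 h time points.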

[4] = A CellTox Green Cytotoxicity Assay to monitor cytotoxicity in HEK293 cells - 24 hour (AID 1224875); note: nearly all actives have a fitted effect of over 45% in size; note: potency is the fitted concentration of half-maximal effect; for activity change: series mostly up to about 77 µM
Summary of the method: as §1

[5] = A CellTox Green Cytotoxicity Assay to monitor cytotoxicity in HepG2 cells - 16 hour (AID 1224876); note: nearly all actives have a fitted effect of over 45% in size; note: potency is the fitted concentration of half-maximal effect
Summary of the method: (§3)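 Measurements at 0, 8, 16, 24, 32 and 40 h of treatment captured CellTox Green fluorescence in HepG2 cells that had been co-plated with reagent and preincubated 5 h at 37 C/5% CO2.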

[6] = qHTS RealTime-Glo MT Cell Viability Assay in HepG2 cells - 32 hour (AID 1224877); note: nearly all actives have a fitted effect of over 55% in size; note: potency is the fitted concentration of half-maximal effect
Summary of the method: (§4)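 Cell number in HepG2 cultures estimated from NanoLuc luminescence generated by metabolic reduction of a prosubstrate by living cells. The homogeneous, nonlytic format allowed repeated reads at 0, 8, 16, 24, 32 and 40 h of compound exposure.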

[7] = A CellTox Green Cytotoxicity Assay to monitor cytotoxicity in HepG2 cells - 24 hour (AID 1224878); note: nearly all actives have a fitted effect of over 45% in size; note: potency is the fitted concentration of half-maximal effect
Summary of the method: as §3

[8] = A CellTox Green Cytotoxicity Assay to monitor cytotoxicity in HepG2 cells - 40 hour (AID 1224879); note: nearly all actives have a fitted effect of over 40% in size; note: potency is the fitted concentration of half-maximal effect
Summary of the method: as §3

[9] = qHTS RealTime-Glo MT Cell Viability Assay in HEK293 cells - 0 hour (AID 1224880)
Summary of the method: as §2

[10] = A CellTox Green Cytotoxicity Assay to monitor cytotoxicity in HEK293 cells - 32 hour (AID 1224881); note: nearly all actives have a fitted effect of over 40% in size; note: potency is the fitted concentration of half-maximal effect
Summary of the method: as §1

[11] = A CellTox Green Cytotoxicity Assay to monitor cytotoxicity in HepG2 cells - 0 hour (AID 1224882); note: nearly all actives have a fitted effect of over 35% in size
Summary of the method: as §3

[12] = A CellTox Green Cytotoxicity Assay to monitor cytotoxicity in HepG2 cells - 32 hour (AID 1224883); note: nearly all actives have a fitted effect of over 50% in size; note: potency is the fitted concentration of half-maximal effect
Summary of the method: as §3

[13] = A CellTox Green Cytotoxicity Assay to monitor cytotoxicity in HEK293 cells - 8 hour (AID 1224884); note: nearly all actives have a fitted effect of over 35% in size
Summary of the method: as §1

[14] = qHTS RealTime-Glo MT Cell Viability Assay in HepG2 cells - 16 hour (AID 1224885); note: nearly all actives have a fitted effect of over 50% in size
Summary of the method: as §4

[15] = qHTS RealTime-Glo MT Cell Viability Assay in HEK293 cells - 24 hour (AID 1224886); note: nearly all actives have a fitted effect of over 50% in size; note: potency is the fitted concentration of half-maximal effect; for activity change, negative = cytotoxicity: top concentration of the series differs between compounds
Summary of the method: (§5)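 Homogeneous bioluminescent viability format in HEK293 cells (600 cells/well). Following 5 h at 37 C/5% CO2, 23 nL compound was pintooled; the signal was measured repeatedly during 40 h incubation.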

[16] = qHTS RealTime-Glo MT Cell Viability Assay in HEK293 cells - 8 hour (AID 1224887); note: nearly all actives have a fitted effect of over 50% in size; note: potency is the fitted concentration of half-maximal effect; for activity change, negative = cytotoxicity: top concentration of the series differs between compounds
Summary of the method: as §2

[17] = A CellTox Green Cytotoxicity Assay to monitor cytotoxicity in HEK293 cells - 16 hour (AID 1224888); note: nearly all actives have a fitted effect of over 35% in size
Summary of the method: as §1

[18] = qHTS RealTime-Glo MT Cell Viability Assay in HepG2 cells - 0 hour (AID 1224889); note: nearly all actives have a fitted effect of over 50% in size
Summary of the method: as §4

[19] = A CellTox Green Cytotoxicity Assay to monitor cytotoxicity in HepG2 cells - 8 hour (AID 1224890); note: nearly all actives have a fitted effect of over 45% in size
Summary of the method: as §3

[20] = qHTS RealTime-Glo MT Cell Viability Assay in HEK293 cells - 16 hour (AID 1224872); note: nearly all actives have a fitted effect of over 50% in size; note: potency is the fitted concentration of half-maximal effect; for activity change, negative = cytotoxicity: top concentration of the series differs between compounds
Summary of the method: as §5

SMILES: O=S(=O)(O)CO
- Potency [1]: inactive
- Potency [2]: inactive
- max response [3]: 4.46%
- Potency [4]: inactive
- Potency [5]: inactive
- Potency [6]: inactive
- Potency [7]: inactive
- Potency [8]: inactive
- Potency [9]: inactive
- Potency [10]: inactive
- Potency [11]: inactive
- Potency [12]: inactive
- Potency [13]: inactive
- Potency [14]: inactive
- Potency [15]: inactive
- Potency [16]: inactive
- Potency [17]: inactive
- Potency [18]: inactive
- Potency [19]: inactive

SMILES: CC(=O)OCCC1CCCCC1
- Potency [1]: inactive
- Potency [20]: inactive
- Potency [2]: inactive
- Potency [4]: inactive
- Potency [6]: inactive
- Potency [9]: inactive
- Potency [10]: inactive
- Potency [11]: inactive
- Potency [13]: inactive
- Potency [14]: inactive
- Potency [15]: inactive
- Potency [16]: inactive
- Potency [17]: inactive
- Potency [18]: inactive
- Potency [19]: inactive

SMILES: CCOC(=O)N1CCC(Nc2ccc(Cl)cc2N)CC1
- Potency [1]: inactive
- Potency [20]: inactive
- Potency [2]: inactive
- Potency [4]: inactive
- Potency [5]: inactive
- Potency [6]: inactive
- Potency [7]: inactive
- Potency [8]: inactive
- Potency [9]: inactive
- Potency [10]: inactive
- Potency [11]: inactive
- Potency [12]: inactive
- Potency [13]: inactive
- Potency [14]: inactive
- Potency [16]: inactive
- Potency [17]: inactive
- Potency [18]: inactive
- Potency [19]: inactive

SMILES: CC(=O)NCCO
- Potency [1]: inactive
- Potency [20]: inactive
- Potency [2]: inactive
- Potency [4]: inactive
- Potency [5]: inactive
- Potency [6]: inactive
- Potency [7]: inactive
- Potency [8]: inactive
- Potency [9]: inactive
- Potency [10]: inactive
- Potency [11]: inactive
- Potency [12]: inactive
- Potency [13]: inactive
- Potency [14]: inactive
- Potency [16]: inactive
- Potency [17]: inactive
- Potency [18]: inactive
- Potency [19]: inactive

SMILES: COc1ccc(-c2cc(=S)ss2)cc1
- Potency [1]: inactive
- Potency [20]: inactive
- Potency [2]: inactive
- Potency [4]: inactive
- Potency [5]: inactive
- Potency [6]: inactive
- Potency [7]: inactive
- Potency [8]: inactive
- Potency [9]: inactive
- Potency [10]: inactive
- Potency [11]: inactive
- Potency [12]: inactive
- Potency [13]: inactive
- Potency [14]: inactive
- Potency [15]: inactive
- Potency [17]: inactive
- Potency [18]: inactive

SMILES: Cc1cn([C@H]2C[C@H](F)[C@@H](CO)O2)c(=O)[nH]c1=O
- Potency [1]: inactive
- Potency [2]: inactive
- max response [3]: 16.7%
- Potency [4]: inactive
- Potency [5]: inactive
- Potency [6]: inactive
- Potency [7]: inactive
- Potency [8]: inactive
- Potency [9]: inactive
- Potency [10]: inactive
- Potency [11]: inactive
- Potency [12]: inactive
- Potency [13]: inactive
- Potency [14]: inactive
- Potency [15]: inactive
- Potency [16]: inactive
- Potency [17]: inactive
- Potency [18]: inactive

SMILES: CCN(Cc1cccc(S(=O)(=O)O)c1)c1ccc(C(=C2C=CC(=[N+](CC)Cc3cccc(S(=O)(=O)O)c3)C=C2)c2ccccc2S(=O)(=O)[O-])cc1
- Potency [1]: inactive
- Potency [2]: inactive
- max response [3]: -0.266%
- Potency [4]: inactive
- Potency [5]: inactive
- Potency [6]: inactive
- Potency [7]: inactive
- Potency [8]: inactive
- Potency [9]: inactive
- Potency [10]: inactive
- Potency [11]: inactive
- Potency [12]: inactive
- Potency [13]: inactive
- Potency [14]: inactive
- Potency [15]: inactive
- Potency [16]: inactive
- Potency [18]: inactive
- Potency [19]: inactive

SMILES: c1ccc2sc(SSc3nc4ccccc4s3)nc2c1
- cytotoxicity increase [1]: 14.8% [at 15.8 µM]
- activity change, negative = cytotoxicity [20]: -1.01% [at 15.8 µM]
- viability change, negative = cytotoxic [2]: 2.86% [at 15.8 µM]
- activity change [4]: 14.2% [at 15.8 µM, active compounds read high]
- cytotoxicity increase [5]: 2.16% [at 15.8 µM]
- activity change, negative = cytotoxic [6]: 1.02% [at 15.8 µM]
- cytotoxicity [7]: 3.43% [at 15.8 µM]
- cytotoxicity increase [8]: 16.6% [at 15.8 µM]
- activity change, negative = cytotoxicity [9]: -1.35% [at 15.8 µM]
- cytotoxicity increase [10]: 13.3% [at 15.8 µM]
- cytotoxicity [11]: 0.139% [at 15.8 µM]
- cytotoxicity increase [12]: 4.1% [at 15.8 µM]
- cytotoxicity increase [13]: 3.51% [at 15.8 µM]
- activity change, negative = cytotoxic [14]: 5.08% [at 15.8 µM]
- activity change, negative = cytotoxicity [16]: 0.0342% [at 15.8 µM]
- activity change [17]: 10.5% [at 15.8 µM, active compounds read high]
- activity change, negative = cytotoxicity [18]: 0.525% [at 15.8 µM]
- cytotoxicity increase [19]: 0.594% [at 15.8 µM]

SMILES: CCSC(=O)N(CC)CC
- Potency [1]: inactive
- Potency [2]: inactive
- max response [3]: 0.524%
- Potency [4]: inactive
- Potency [5]: inactive
- Potency [6]: inactive
- Potency [7]: inactive
- Potency [8]: inactive
- Potency [9]: inactive
- Potency [10]: inactive
- Potency [11]: inactive
- Potency [12]: inactive
- Potency [13]: inactive
- Potency [14]: inactive
- Potency [15]: inactive
- Potency [16]: inactive
- Potency [17]: inactive
- Potency [18]: inactive
- Potency [19]: inactive

SMILES: CCCCCCCC(=O)OCCCCCC
- Potency [1]: inactive
- Potency [2]: inactive
- Potency [3]: 3.47 µM (active)
- Potency [4]: inactive
- Potency [5]: inactive
- Potency [6]: inactive
- Potency [7]: inactive
- Potency [8]: inactive
- Potency [9]: inactive
- Potency [10]: inactive
- Potency [11]: inactive
- Potency [12]: inactive
- Potency [13]: inactive
- Potency [14]: inactive
- Potency [18]: inactive
- Potency [19]: inactive

SMILES: CC(C)(O)c1coc(S(=O)(=O)NC(=O)Nc2c3c(cc4c2CCC4)CCC3)c1
- Potency [1]: inactive
- Potency [20]: inactive
- Potency [2]: inactive
- Potency [4]: inactive
- Potency [6]: inactive
- Potency [9]: inactive
- Potency [10]: inactive
- Potency [11]: inactive
- Potency [13]: inactive
- Potency [14]: inactive
- Potency [15]: inactive
- Potency [16]: inactive
- Potency [17]: inactive
- Potency [18]: inactive
- Potency [19]: inactive

SMILES: CN1CCCN(C(c2ccccc2)c2ccc(Cl)cc2)CC1 (centres undefined)
- Potency [1]: 26.8 µM (active)
- Potency [20]: inactive
- Potency [2]: inactive
- Potency [4]: 23.9 µM (active)
- Potency [5]: 23.9 µM (active)
- Potency [6]: 23.9 µM (active)
- Potency [7]: 23.9 µM (active)
- Potency [8]: 21.3 µM (active)
- Potency [10]: 26.8 µM (active)
- Potency [11]: inactive
- Potency [12]: 21.3 µM (active)
- Potency [13]: inactive
- Potency [16]: inactive
- Potency [17]: inactive
- Potency [19]: inactive

SMILES: OCC(CO)n1cnc(-c2ccc(F)cc2)c1-c1ccnc(Oc2ccccc2)n1
- Potency [1]: inactive
- Potency [20]: inactive
- Potency [2]: inactive
- Potency [4]: inactive
- Potency [5]: inactive
- Potency [7]: inactive
- Potency [8]: inactive
- Potency [9]: inactive
- Potency [10]: inactive
- Potency [11]: inactive
- Potency [12]: inactive
- Potency [13]: inactive
- Potency [14]: inactive
- Potency [15]: inactive
- Potency [16]: inactive
- Potency [17]: inactive
- Potency [18]: inactive
- Potency [19]: inactive

SMILES: CNS(=O)(=O)c1cc(C(=O)N2CCC(CCN3C4CCC3CC(n3c(C)nc5ccccc53)C4)(c3cccc(F)c3)CC2)c(Cl)cc1F (centres undefined)
- Potency [1]: inactive
- Potency [20]: 4.36 µM (active)
- Potency [3]: 4.36 µM (active)
- Potency [4]: inactive
- Potency [5]: inactive
- Potency [7]: inactive
- Potency [8]: inactive
- Potency [9]: inactive
- Potency [10]: inactive
- Potency [11]: inactive
- Potency [12]: inactive
- Potency [13]: inactive
- Potency [15]: 4.36 µM (active)
- Potency [16]: 3.89 µM (active)
- Potency [17]: inactive
